From PubChem BioAssay (Tox21) come the findings set out here.

Where “and” joins values, the source holds several entries; their conditions need not be identical. Identical values can stand only once. Results filed as inconclusive are left out. Calls of active or inactive are those of the source. The call rests on the fitted dose curve; in most records, active means well fitted inhibition curve with a large enough effect in the repeat runs; inconclusive means weak or mixed curves; inactive means no such curve, though single readings can be large or run the other way.
On the % scale 0 is the no-effect control and ±100 the full control effect; potency means the concentration at half of the fitted maximal effect.

Cytochrome P450 2C19 (Homo sapiens), sequence (P33261 whole entry, looked up): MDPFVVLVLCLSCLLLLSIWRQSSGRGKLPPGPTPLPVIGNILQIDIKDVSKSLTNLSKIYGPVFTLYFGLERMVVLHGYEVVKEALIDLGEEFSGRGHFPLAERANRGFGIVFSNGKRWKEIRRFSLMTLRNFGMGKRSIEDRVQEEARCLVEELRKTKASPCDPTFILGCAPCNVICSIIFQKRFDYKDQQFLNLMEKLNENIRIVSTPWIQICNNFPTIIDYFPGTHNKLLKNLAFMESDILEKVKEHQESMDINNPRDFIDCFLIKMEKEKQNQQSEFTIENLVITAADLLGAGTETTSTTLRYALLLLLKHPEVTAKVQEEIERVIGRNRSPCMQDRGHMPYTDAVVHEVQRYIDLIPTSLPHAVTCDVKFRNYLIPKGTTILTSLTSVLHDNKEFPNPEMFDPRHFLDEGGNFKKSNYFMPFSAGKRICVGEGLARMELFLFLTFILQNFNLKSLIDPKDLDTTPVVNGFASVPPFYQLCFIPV

The assay concerns the target Cytochrome P450 2C19 (Homo sapiens) (UniProt P33261). The experiment in a line: Cytochrome P450 Family 2 Subfamily C Member 19 (CYP2C19) small molecule antagonists: luciferase reporter qHTS assay (AID 1671197). Further: nearly all actives have a fitted effect of over 65% in size. The note with it: P450-Glo CYP2C19 enzyme, luciferin luminescence, 1 h; series mostly up to 115 µM; activity change, negative = inhibition: at the top concentration. The text has this: National Center for Advancing Translational Sciences [NCATS]
U.S. Environmental Protection Agency [EPA]
National Institutes of Environmental Health Sciences [NIEHS]
National Toxicology Program [NTP]
U.S. Food and Drug Administration [FDA]
Cytochrome P450 (CYP) enzymes are membrane-bound hemeproteins that play a key role in metabolism of drugs and xenobiotics. Evaluation of the effect of chemicals on CYP isozymes is useful to minimize the adverse drug reactions and toxicities in drug development process. Tox21 chemicals were tested for their effect on CYP enzyme activities by using P450-Glo (TM) screening systems (Promega Corporation, Madison, WI). These systems provide a luminescent method containing proluciferin substrates and are converted to luciferin products by CYP isozymes. The luciferin products formed are detected with a luciferin detection reagent, and the amount of light produced is proportional to CYP activity. P450-Glo (TM) CYP2C19 screening system (Catalog. No. V9880) was used to detect the compounds that interfere in CYP2C19 activity. The positive control compound used for CYP2C19 assay is ketoconazole (Sigma-Aldrich, St. Louis, MO).
Tox21 Assay Protocol Summary:
Two ul of enzyme-substrate mix was dispensed into medium binding white/solid 1536-well plates (Greiner Bio-One North America Inc., Monroe, NC) using a BioRaptr Flying Reagent Dispenser (FRD, Beckman Coulter, Brea, CA). Compounds dissolved in DMSO and positive control (ketoconazole) were transferred to the assay plates at 23 nl using a Pintool station (Wako, San Diego, CA). The assay plates were incubated at room temperature for 10 min. Then 2 ul of NADPH regeneration solution was added to each well of the assay plates using an FRD and incubated at 37C for 1 h. The reaction was stopped by adding 4 ul of detection reagent using an FRD and after 20 min incubation at room temperature the luminescence signal was measured using a ViewLux plate reader (Perkin Elmer, Shelton, CT). Data were expressed as relative luminescence units.
(Reporter assays use an easily measured gene product as a stand-in for the process of interest.)
Take `CC(Cl)CCl` (stereo not given): the Potency is 70.8 µM (active).
With `N#CCCl`, the Potency was 37.1 µM (active).
In the case of `COC(=O)c1cc(Oc2ccc(Cl)cc2Cl)ccc1[N+](=O)[O-]`, the Potency was 2.52 µM (active).
Turning to `BrCCCBr`, the “activity change, negative = inhibition” value is 16.6% (inactive).
Still for that read-out and setting: then `CCN(CC)CCN1C(=O)CN=C(c2ccccc2F)c2cc(Cl)ccc21`, with -8.27% [at 52.9 µM] (inactive).
Consider `O=c1[nH]c(Cl)c(Cl)cc1Cl`, for which the “activity change, negative = inhibition” value is -0.864% (inactive).
With `Nc1ccc(Cl)cc1C(=O)c1ccccc1F`, the Potency was 11 µM (active).
In the case of `CN1C(=O)[C@@H](NC(=O)c2cc3ccccc3[nH]2)N=C(c2ccccc2)c2ccccc21`, the “activity change, negative = inhibition” value was 0.572% [at 52.9 µM] (inactive).
In the case of `Nc1nc(N)nc(Cl)n1`, the “activity change, negative = inhibition” value is -2.73% (inactive).
As for `Brc1ccc(Oc2ccc(Br)cc2Br)c(Br)c1`, the Potency was 0.142 µM (active).
`C=CC(=O)[O][Sn]([CH2]CCC)([CH2]CCC)[CH2]CCC`: the Potency was 0.894 µM (active).
As for `Nc1cc(Cl)ccc1Cl`, the “activity change, negative = inhibition” value is -24.6% (inactive).
Consider `c1csc(-c2ccc(-c3cccs3)s2)c1`, for which the Potency is 17.8 µM (active).
With `CNC(=O)O/N=C(\C)C(C)S(C)(=O)=O` (stereo not given), the “activity change, negative = inhibition” value was 7.98% [at 1.09 mM] (inactive).
As for `CSC1=N[C@@](C)(c2ccccc2)C(=O)N1Nc1ccccc1`, the Potency was 1.12 µM (active).
On the same count and under the same terms, under `COC(=O)c1ccccc1S(=O)(=O)NC(=O)Nc1nc(C)nc(OC)n1` stands 35.3 µM (active); under `O=S1OCC2C(CO1)C1(Cl)C(Cl)=C(Cl)C2(Cl)C1(Cl)Cl` (stereo not given), 3.18 µM (active) and 3.56 µM (active).
As to `CN1C2CCC(C)(C)C1CC(OC(=O)C(O)(c1cccs1)c1cccs1)C2` (stereo not given), the “activity change, negative = inhibition” value was 3.45% [at 52.9 µM] (inactive).
Consider `CCCN`, for which the “activity change, negative = inhibition” value was -15.1% (inactive).
Consider `CSSC`, for which the Potency was 80.6 µM (active).
On to `C#CCO`, for which the “activity change, negative = inhibition” value is -13.9% (inactive).
In the case of `Cc1cc(C2CC2)nc(Nc2ccccc2)n1`, the Potency was 39.9 µM (active).
For `O=C(N[C@H]1N=C(c2ccccc2F)c2cccc3c2N(CC3)C1=O)c1cc2ccccc2[nH]1`, the “activity change, negative = inhibition” value is 5.48% [at 52.9 µM] (inactive).
The same measure, in the same setting: then `COc1nc(C)nc(NC(=O)NS(=O)(=O)c2ccccc2Cl)n1`, with 21.1% (inactive).
As for `COc1ccc2c(c1OC)C(=O)O[C@@H]2[C@H]1c2cc3c(cc2CCN1C)OCO3`, the Potency was 3.95 µM (active).
Take `ClC1(Cl)C2(Cl)C3(Cl)C4(Cl)C(Cl)(Cl)C5(Cl)C3(Cl)C1(Cl)C5(Cl)C24Cl` (stereo not given): the “activity change, negative = inhibition” value was -5.13% (inactive).
Consider `CO/N=C(\C(=O)OC)c1ccccc1CO/N=C(\C)c1cccc(C(F)(F)F)c1`, for which the Potency is 3.56 µM (active).
With `CCC(C)c1cccc(C(C)CC)c1O` (stereo not given), the “activity change, negative = inhibition” value is -32.8% (inactive).
`O=[N+]([O-])C(Br)Br`: the “activity change, negative = inhibition” value was 14.4% (inactive).
On to `S=C=NCCc1ccccc1`, for which the Potency was 20.1 µM (active).
Turning to `[F][Sn]([c]1ccccc1)([c]1ccccc1)[c]1ccccc1`, the Potency was 3.99 µM (active).
Regarding `CC(C)NCC(O)c1ccccc1Cl` (stereo not given), the “activity change, negative = inhibition” value was 8.64% [at 52.9 µM] (inactive).
Take `CO/N=C(/C1=NOCCO1)c1ccccc1Oc1ncnc(Oc2ccccc2Cl)c1F`: the Potency is 7.96 µM (active).
Regarding `Cc1cnc2c(C(=O)O)c(Cl)ccc2c1`, the “activity change, negative = inhibition” value is -9.78% (inactive).
On the same count and under the same terms, then `CCCCc1ccccc1`, with -5.59% (inactive); and `CC[N+]1(CC)CCC(OC(=O)C(O)(c2ccccc2)c2ccccc2)C1` (stereo not given), with -7.69% [at 52.9 µM] (inactive).
With `CNC(=O)Oc1cc(C)cc(C(C)C)c1`, the Potency was 20 µM (active).
For the molecule `BrCC(Br)(Br)Br`, the “activity change, negative = inhibition” value was -4.79% (inactive).
As to `CCc1cccc(C)c1N(C(=O)CCl)[C@@H](C)COC`, the Potency is 5.64 µM (active).
With `c1ccc(N=NNc2ccccc2)cc1`, the Potency is 23.2 µM (active) and 50.2 µM (active).
